“And” between values parts separate entries of the source, which are not always exact repeats. Equal entries are not always repeated. Inconclusive results are not listed. The source made the active and inactive calls. Calls follow the shape of the dose curve; as a rule, active = well fitted inhibition curve with a large enough effect; inconclusive = small, poorly fitted or top-dose-only effect; inactive = flat fitted curve, though single readings scatter.
Experiment: Drug repurposing screens with cells derived from glioblastoma tumor samples (AID 1345199); also: nearly all actives have a fitted effect of over 40% in size
Conditions: GBM patient neurospheres viability, ATP luminescence, 48 h; at 45.9 µM (top of the series); tumour line B
In short: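 Primary testing used CD133+ neurospheres from four GBM patients, seven concentrations, 48 h exposure and ATP-based viability; confirmation added three slower-growing patient lines.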
% is scaled to controls: 0 for no effect and ±100 for the full control effect.

| SMILES | activity, negative = cell killing |
| --- | --- |
| C/C=C(/CC[C@@H](C)[C@H]1CC[C@H]2C3=CC[C@H]4[C@H](C)[C@@H](O)CC[C@]4(C)[C@H]3CC[C@]12C)C(C)C | -6.71% (inactive) |
| CC1=C(C(=O)OCCN(Cc2ccccc2)c2ccccc2)C(c2cccc([N+](=O)[O-])c2)C(P2(=O)OCC(C)(C)CO2)=C(C)N1 (configuration not stated) | 19% (inactive) |
| Cc1cc(-n2c(=O)[nH]c(=O)n(C)c2=O)ccc1Oc1ccc(S(=O)(=O)C(F)(F)F)cc1 | -20.8% (inactive) |
| CCCCCCCCCCCCCCCC(=O)O[C@@H]1CC(C)=C(/C=C/C(C)=C/C=C/C(C)=C/C=C/C=C(C)/C=C/C=C(C)/C=C/C2=C(C)C[C@@H](OC(=O)CCCCCCCCCCCCCCC)CC2(C)C)C(C)(C)C1 | -12.7% (inactive) |

Same assay, conditions: GBM patient neurospheres viability, ATP luminescence, 48 h; at 46.1 µM (top of the series); tumour line C

| SMILES | activity, negative = cell killing |
| --- | --- |
| C/C=C(/CC[C@@H](C)[C@H]1CC[C@H]2C3=CC[C@H]4[C@H](C)[C@@H](O)CC[C@]4(C)[C@H]3CC[C@]12C)C(C)C | 9.21% (inactive) |
| CCCCCCCC(=O)CC[C@@H]1[C@@H](C/C=C\CCCC(=O)OC(C)C)[C@@H](O)C[C@H]1O | -21.1% (inactive) |
| CCOC(=O)COc1ccc2c(=O)cc(-c3ccccc3)oc2c1 | -1.42% (inactive) and -17.4% (inactive) |
